# The campaign covered roughly 310,000 compounds. About 14,000 (4.5%) showed an effect of 50% or more. Effects have a minus sign here. The sample as a whole holds a higher share of strong results than the screen did.
# Target: human ether-à-go-go-related gene (hERG) potassium channel (human, UniProt Q12809)
# Test: primary screen, population patch clamp on CHO cells stably expressing hERG; higher = less effect of the substance
# 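Also: peak tail current of the secondary pulse compared with the same well before compound.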
# human ether-à-go-go-related gene (hERG) potassium channel, sequence (Q12809 whole entry, looked up): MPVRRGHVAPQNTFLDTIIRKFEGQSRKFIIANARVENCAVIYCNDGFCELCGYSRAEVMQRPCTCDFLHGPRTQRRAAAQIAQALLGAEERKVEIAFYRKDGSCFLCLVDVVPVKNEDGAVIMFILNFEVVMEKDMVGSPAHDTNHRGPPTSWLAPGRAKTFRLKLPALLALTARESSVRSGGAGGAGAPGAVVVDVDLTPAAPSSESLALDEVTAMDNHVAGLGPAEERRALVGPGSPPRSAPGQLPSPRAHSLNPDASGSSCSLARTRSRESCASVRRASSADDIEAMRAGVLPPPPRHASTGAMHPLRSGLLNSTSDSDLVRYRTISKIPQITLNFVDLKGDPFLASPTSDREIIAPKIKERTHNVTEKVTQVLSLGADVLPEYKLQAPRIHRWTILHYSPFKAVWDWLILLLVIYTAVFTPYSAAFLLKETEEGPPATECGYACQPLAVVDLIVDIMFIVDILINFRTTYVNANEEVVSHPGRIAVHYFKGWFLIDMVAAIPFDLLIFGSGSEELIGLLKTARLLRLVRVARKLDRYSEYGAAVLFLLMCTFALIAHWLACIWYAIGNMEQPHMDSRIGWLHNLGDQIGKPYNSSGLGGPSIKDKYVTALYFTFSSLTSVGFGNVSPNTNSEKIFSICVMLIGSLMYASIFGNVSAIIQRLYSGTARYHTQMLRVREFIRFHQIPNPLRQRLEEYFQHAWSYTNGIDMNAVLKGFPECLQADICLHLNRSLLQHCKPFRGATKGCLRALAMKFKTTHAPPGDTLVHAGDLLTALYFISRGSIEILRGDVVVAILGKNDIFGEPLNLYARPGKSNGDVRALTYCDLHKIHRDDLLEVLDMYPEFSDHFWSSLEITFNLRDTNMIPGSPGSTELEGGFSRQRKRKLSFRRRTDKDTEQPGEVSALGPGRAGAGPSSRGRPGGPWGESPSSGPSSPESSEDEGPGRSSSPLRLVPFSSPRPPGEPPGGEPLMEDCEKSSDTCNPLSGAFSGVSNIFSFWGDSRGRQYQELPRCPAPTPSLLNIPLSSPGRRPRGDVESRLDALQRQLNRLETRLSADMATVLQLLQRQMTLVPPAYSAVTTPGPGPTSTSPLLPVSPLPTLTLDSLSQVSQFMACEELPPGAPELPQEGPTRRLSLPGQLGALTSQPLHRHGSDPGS
row,Compound,"hERG current change (%, negative = inhibition) at 10uM"
1,CC(NC(=O)COC(=O)CNC(=O)C1CCCCC1)c1ccccc1 (centres unmarked),-3.81%
2,O=C(Nc1cccnc1)c1cc(-c2ccccc2)on1,5.06%
3,CC(=O)Nc1ccc(S(=O)(=O)N2CCN(Cc3cccc([N+](=O)[O-])c3)CC2)cc1.O=C(O)C(=O)O,-3.41%
4,CCN(CC)CCN(C(=O)c1ccc(S(=O)(=O)N(C)C2CCCCC2)cc1)c1nc2c(C)cccc2s1.Cl,-13.9%
5,O=C(O)CCC(=O)N1CCN(S(=O)(=O)c2ccc3ccccc3c2)CC1,25.6%
6,Cc1cc(C)n(-c2cc(N3CCN(S(=O)(=O)c4ccc(Br)cc4)CC3)ccc2[N+](=O)[O-])n1,-21.3%
7,Cc1ccc(OCCN2CCN(C)CC2)c([N+](=O)[O-])c1.O=C(O)C(=O)O,6%
8,O=C(NCN1C(=O)C2C3C=CC(C3)C2C1=O)OC1CCCCC1 (centres unmarked),4.17%
9,O=C(O)C(=O)O.OC(COC(c1ccc(F)cc1)c1ccc(F)cc1)CN1CCCC1 (centres unmarked),-70.6%
10,O=C(CCN1C(=O)C2C3CCC(C3)C2C1=O)OCC(=O)c1ccc(Cl)cc1 (centres unmarked),-53.2%
11,CCCCCN(C(=O)CCC(=O)OCC(=O)c1ccc(F)c(F)c1)c1c(N)n(CCCC)c(=O)[nH]c1=O,-33.7%
12,O=C(Nc1ccccc1)NC1CCN(Cc2ccccc2)CC1,-39.4%
13,CCC(C)(C)n1nnnc1C(C(C)C)N1CCN(C)CC1.Cl (centres unmarked),6.63%
14,O=C(NCC1CCCO1)c1cccc(NC(=O)c2ccco2)c1 (centres unmarked),0.813%
15,CCC(=O)Nc1ccc(NC(=O)CSc2nnc(-c3ccco3)n2CC)cc1,8.22%
16,Oc1c(CN2CCOCC2)cc(-c2ccccc2)cc1CN1CCOCC1,-12.7%
17,CCCC[n+]1ccn(C2=C([O-])c3ccccc3C(=O)/C2=N\S(=O)(=O)c2ccc(Br)cc2)c1,-20.7%
18,O=C(N/C(=C\c1ccccc1)C(=O)N1CCOCC1)c1cccc(Br)c1,18.8%
19,COc1ccc(C(CNC(=O)c2cc3c(s2)CCC(C)C3)N2CCCC2)cc1 (centres unmarked),-57.7%
20,COC(=O)C1CC(=O)N(Cc2ccccc2)C1 (centres unmarked),23.4%
21,NC(=O)C1CCN(C2=C(Cl)C(=O)c3ccccc3C2=O)CC1,13.6%
22,CCC1c2ccc(C)n2CCN1C(=O)Nc1ccccc1OC (centres unmarked),9.92%

row,Compound,"hERG current change (%, negative = inhibition) at 10uM"
1,CN(C1CCCCC1)S(=O)(=O)c1cccc(C(=O)OCC(=O)NC2CCCc3ccccc32)c1 (centres unmarked),-13.9%
2,O=C(c1ccc(N2CCN(S(=O)(=O)c3ccccc3)CC2)c([N+](=O)[O-])c1)N1CCOCC1,-35.1%
3,Cc1ccc(-c2csnn2)cc1,6.13%
4,C/C(=N\NC(=O)CNC(=O)c1ccc(Br)cc1)c1ccco1,5.38%
5,Cc1ccc(O)c(NC(=O)C2CC(c3ccc(F)cc3)=NO2)c1 (centres unmarked),-3.98%
6,Cc1cc(N)ccc1N=Nc1c(C)n(C)n(-c2ccccc2)c1=O,-5.57%
7,CC(C)CC(=O)Nc1ccnn1C1CCN(C(=O)c2ccc(Cl)cc2F)CC1,-30.4%
8,CC1CCCC(C)N1C(=O)Cn1cc(C#N)c2ccccc21 (centres unmarked),9.8%
9,Cc1cc(/C=C(/C#N)C(=O)Nc2ccc(Cl)cc2)c(C)n1-c1cccnc1,-67.5%
10,CN(CCO)S(=O)(=O)c1ccc2c(c1)C(=NN)c1cc(S(=O)(=O)N(C)CCO)ccc1-2,9.76%
11,Cc1ccc(C(=O)NCCN2CCOCC2)cc1Cl,-17.7%
12,Cc1cccc(OCC(=O)N2CCN(Cc3ccc4c(c3)OCO4)CC2)c1.O=C(O)C(=O)O,-16.7%
13,Cc1ccccc1-c1ncc(CN2CCN(C3CCCCC3)C(CCO)C2)cn1 (centres unmarked),-17.4%
14,Cc1ccc2oc(=O)cc(CN3CCC(C)CC3)c2c1,10.8%
15,CN1CCN(C(=O)COc2ccc3ccccc3c2)CC1,-3.47%
16,O=C(c1cccs1)N(Cc1ccc(Cl)cc1)C1CCS(=O)(=O)C1 (centres unmarked),-41.9%
17,CCOc1ccc(NC(=S)NCCCN2CCN(c3ccc(OC)cc3)CC2)cc1,-70.7%
18,O=C(N=C1c2ccccc2CN1c1ccccc1)c1cccc([N+](=O)[O-])c1,-1.72%
19,CCN(CC)c1ccc(S(=O)(=O)N(CC)CC)cc1NC(=O)c1cccnc1,-72.5%
20,CC/C(=N\NC(=O)Nc1ccccc1)c1c(O)n(Cc2ccccc2)c(=O)[nH]c1=O,3.1%
21,COc1ccc(-c2nnc(SCC(=O)N(Cc3ccccc3)C(C)(C)C)o2)cc1OC,-22.9%
22,CCCc1cc(=O)n2nc(N3CCC(C(=O)NCc4ccc(C)o4)CC3)sc2n1,-61.6%

# From paper PMC4336329 (PLoS ONE, 2015)
